# Inconclusive results are not listed. Values without a mark were called inactive. Calls of active or inactive are those of the source. Calls come from the whole dose curve; as a rule, active = well fitted cell-killing curve with a large enough effect; inconclusive = small, poorly fitted or top-dose-only effect, or effect the other way; inactive = no such curve, though single readings can be large or run the other way.
# Columns and labels:
# [1] = Quantitative High-Throughput drug screen in 47 multiple myeloma cell lines against the NCATS MIPE library collection: OCIMY1_PLB cell viability assay (AID 1918979); note: nearly all actives have a fitted effect of over 35% in size;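 for viability: 100% = DMSO-only wells and 0% = cell-free media-only wells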
# Outline: (§1)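 Cells were exposed to library compounds for 48 hours, after which ATP was measured by CellTiter-Glo. Signal was taken as median relative luminescence units.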
# [2] = Quantitative High-Throughput drug screen in 47 multiple myeloma cell lines against the NCATS MIPE library collection: MM1S_ATCC cell viability assay (AID 1918980); note: nearly all actives have a fitted effect of over 45% in size
# Outline: as §1
# [3] = Quantitative High-Throughput drug screen in 47 multiple myeloma cell lines against the NCATS MIPE library collection: MM1R_ATCC cell viability assay (AID 1918981); note: nearly all actives have a fitted effect of over 35% in size
# Outline: as §1
# [4] = Quantitative High-Throughput drug screen in 47 multiple myeloma cell lines against the NCATS MIPE library collection: LP1_DSMZ cell viability assay (AID 1918982); note: nearly all actives have a fitted effect of over 35% in size
# Outline: as §1
# [5] = Quantitative High-Throughput drug screen in 47 multiple myeloma cell lines against the NCATS MIPE library collection: KMS28PE_JCRB cell viability assay (AID 1918983); note: nearly all actives have a fitted effect of over 35% in size
# Outline: as §1
# [6] = Quantitative High-Throughput drug screen in 47 multiple myeloma cell lines against the NCATS MIPE library collection: L363_DSMZ cell viability assay (AID 1918984); note: nearly all actives have a fitted effect of over 40% in size
# Outline: as §1
# [7] = Quantitative High-Throughput drug screen in 47 multiple myeloma cell lines against the NCATS MIPE library collection: KMS34_JCRB cell viability assay (AID 1918985); note: nearly all actives have a fitted effect of over 40% in size
# Outline: as §1
# [8] = Quantitative High-Throughput drug screen in 47 multiple myeloma cell lines against the NCATS MIPE library collection: OCIMY5_PLB cell viability assay (AID 1918988); note: nearly all actives have a fitted effect of over 65% in size
# Outline: as §1
# [9] = Quantitative High-Throughput drug screen in 47 multiple myeloma cell lines against the NCATS MIPE library collection: OPM1_PLB cell viability assay (AID 1918989); note: nearly all actives have a fitted effect of over 40% in size
# Outline: as §1
# [10] = Quantitative High-Throughput drug screen in 47 multiple myeloma cell lines against the NCATS MIPE library collection: SKMM1_PLB cell viability assay (AID 1919863); details: SKMM1 myeloma viability, CellTiter-Glo ATP, 48 h; viability: hits give low values; note: nearly all actives have a fitted effect of over 35% in size
# Outline: as §1
# [11] = Quantitative High-Throughput drug screen in 47 multiple myeloma cell lines against the NCATS MIPE library collection: U266_ATCC cell viability assay (AID 1919864); note: nearly all actives have a fitted effect of over 35% in size;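 for viability (% of DMSO control): 0% = media-only wells without cells and 100% = DMSO-only wells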
# Outline: as §1
# [12] = Quantitative High-Throughput drug screen in 47 multiple myeloma cell lines against the NCATS MIPE library collection: XG1_PLB cell viability assay (AID 1919866); note: nearly all actives have a fitted effect of over 35% in size
# Outline: as §1
# [13] = Quantitative High-Throughput drug screen in 47 multiple myeloma cell lines against the NCATS MIPE library collection: UTMC2_PLB cell viability assay (AID 1919868); details: CellTiter-Glo ATP luminescence, 48 h; viability (% of DMSO control): at 45.8 µM (top of the series); note: nearly all actives have a fitted effect of over 55% in size;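 for viability (% of DMSO control): 100% = DMSO-only wells and 0% = media-only wells without cells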
# Outline: as §1
# [14] = Quantitative High-Throughput drug screen in 47 multiple myeloma cell lines against the NCATS MIPE library collection: PE2_PLB cell viability assay (AID 1919869); note: nearly all actives have a fitted effect of over 35% in size
# Outline: as §1
# [15] = Quantitative High-Throughput drug screen in 47 multiple myeloma cell lines against the NCATS MIPE library collection: PCM6_Riken cell viability assay (AID 1919870); note: nearly all actives have a fitted effect of over 30% in size
# Outline: as §1
# [16] = Quantitative High-Throughput drug screen in 47 multiple myeloma cell lines against the NCATS MIPE library collection: RPMI8226_ATCC cell viability assay (AID 1919871); note: nearly all actives have a fitted effect of over 30% in size
# Outline: as §1
# [17] = Quantitative High-Throughput drug screen in 47 multiple myeloma cell lines against the NCATS MIPE library collection: OPM2_DSMZ cell viability assay (AID 1919872); note: nearly all actives have a fitted effect of over 30% in size
# Outline: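 Viability readout: CellTiter-Glo luminescence following 5 min room-temperature incubation with reagent. Prior exposure: 48 h, 37C, humidified 5% CO2, 500 cells per well.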
# [18] = Quantitative High-Throughput drug screen in 47 multiple myeloma cell lines against the NCATS MIPE library collection: OCIMY7_PLB cell viability assay (AID 1918987); details: OCI-MY7 myeloma viability, CellTiter-Glo ATP, 48 h; viability (% of DMSO): at 45.8 µM (top of the series); note: nearly all actives have a fitted effect of over 65% in size
# Outline: as §1
# [19] = Quantitative High-Throughput drug screen in 47 multiple myeloma cell lines against the NCATS MIPE library collection: XG6_PLB cell viability assay (AID 1919865); note: nearly all actives have a fitted effect of over 40% in size
# Outline: as §1
# [20] = Quantitative High-Throughput drug screen in 47 multiple myeloma cell lines against the NCATS MIPE library collection: VP6_DJ cell viability assay (AID 1919867); note: nearly all actives have a fitted effect of over 40% in size
# Outline: as §1
# Potency is the fitted concentration of half-maximal effect.
smiles,measurement,setting,value
C[C@H](CCC(=O)O)[C@H]1CCC2C3C[C@H](O)[C@@H]4C[C@H](O)CC[C@]4(C)C3CC[C@@]21C (stereo not given in full),Potency,[1],inactive
same,Potency,[2],inactive
same,Potency,[3],inactive
same,Potency,[4],inactive
same,Potency,[5],inactive
same,Potency,[6],inactive
same,Potency,[7],inactive
same,Potency,[8],inactive
same,Potency,[9],inactive
same,viability,[10],96.1%
same,Potency,[11],inactive
same,Potency,[12],18.7 µM (active)
same,Potency,[13],inactive
same,Potency,[14],inactive
same,Potency,[15],inactive
same,Potency,[16],inactive
same,Potency,[17],inactive
CC(C)C[C@H](NC(=O)CNC(=O)c1cc(Cl)ccc1Cl)B1OC(=O)CC(CC(=O)O)(C(=O)O)O1 (stereo not given in full),Potency,[1],0.059 µM (active)
same,Potency,[2],0.0418 µM (active)
same,Potency,[3],0.0296 µM (active)
same,Potency,[4],0.0743 µM (active)
same,Potency,[5],0.0526 µM (active)
same,Potency,[6],0.0833 µM (active)
same,Potency,[7],0.0469 µM (active)
same,Potency,[18],0.0296 µM (active)
same,Potency,[8],0.0264 µM (active)
same,Potency,[9],0.0372 µM (active)
same,Potency,[10],0.209 µM (active)
same,Potency,[11],0.0526 µM (active)
same,Potency,[19],0.0264 µM (active)
same,Potency,[12],0.0418 µM (active)
same,Potency,[20],0.0296 µM (active)
same,Potency,[13],0.526 µM (active)
same,Potency,[14],0.0296 µM (active)
same,Potency,[15],0.0469 µM (active)
same,Potency,[16],0.118 µM (active)
C[C@H](NC(=O)Cc1cc(F)cc(F)c1)C(=O)N[C@H](C(=O)OC(C)(C)C)c1ccccc1,Potency,[1],inactive
same,Potency,[2],inactive
same,Potency,[3],inactive
same,Potency,[4],inactive
same,Potency,[5],inactive
same,Potency,[6],inactive
same,Potency,[9],inactive
same,viability,[10],105%
same,Potency,[11],inactive
same,Potency,[19],inactive
same,Potency,[12],inactive
same,Potency,[14],inactive
same,Potency,[15],inactive
same,Potency,[17],inactive
Cn1cc(CNCC2CCN(c3ncc(C(=O)NO)cn3)CC2)c2ccccc21,Potency,[1],0.105 µM (active)
same,Potency,[2],0.0166 µM (active)
same,Potency,[3],0.0148 µM (active)
same,Potency,[4],0.0418 µM (active)
same,Potency,[5],0.0296 µM (active)
same,Potency,[6],0.0264 µM (active)
same,Potency,[7],0.0187 µM (active)
same,Potency,[18],0.0332 µM (active)
same,Potency,[8],0.0166 µM (active)
same,Potency,[9],0.0118 µM (active)
same,Potency,[10],0.059 µM (active)
same,Potency,[11],0.0372 µM (active)
same,Potency,[19],0.0833 µM (active)
same,Potency,[12],0.0526 µM (active)
same,Potency,[20],0.0132 µM (active)
same,Potency,[13],0.0187 µM (active)
same,Potency,[14],0.118 µM (active)
same,Potency,[15],0.0372 µM (active)
same,Potency,[16],0.0662 µM (active)
same,Potency,[17],0.0418 µM (active)

# Source: PubChem BioAssay (NCATS)
